PubChem BioAssay (NCATS)
Where “and” joins values, the source holds several entries; their conditions need not be identical. Equal entries are not always repeated. A number with no mark means an inactive call. Records with an inconclusive call do not appear. Calls of active or inactive are those of the source. Unless noted, the call rests on the fitted dose curve; in most records, active means well fitted inhibition curve with a large enough effect; inconclusive means small, poorly fitted or top-dose-only effect; inactive means flat fitted curve, though single readings scatter.

Experiments:
[1] = Drug repurposing screens with cells derived from glioblastoma tumor samples (AID 1345199); conditions: GBM patient neurospheres viability, ATP luminescence, 48 h; further: nearly all actives have a fitted effect of over 40% in size; further: potency means the concentration at half of the fitted maximal effect; on activity, negative = cell killing: on the % scale 0 is the no-effect control and ±100 the full control effect
How it was run: (§1)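 Four patient lines of CD133+ GBM neurospheres were screened at several concentrations; hits were retested in those lines plus three slower-growing GBM lines, using 48-hour treatment and ATP-based viability.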

astro = control astrocytes; assay: as above; conditions: viability, ATP luminescence, 48 h; series mostly up to 45.9 µM
How it was run: as §1

[2] = target: Nuclear receptor subfamily 1 group I member 2 (Rattus norvegicus) (UniProt Q9R1A7); assay: qHTS assay for small molecule activators of the rat pregnane X receptor (rPXR) signaling pathway (AID 651751; call rule not given here; further: 0% is about no effect); conditions: rPXR reporter cells, luciferase (One-Glo), 24 h
Chain of Nuclear receptor subfamily 1 group I member 2 (Rattus norvegicus) (Q9R1A7 whole entry, looked up): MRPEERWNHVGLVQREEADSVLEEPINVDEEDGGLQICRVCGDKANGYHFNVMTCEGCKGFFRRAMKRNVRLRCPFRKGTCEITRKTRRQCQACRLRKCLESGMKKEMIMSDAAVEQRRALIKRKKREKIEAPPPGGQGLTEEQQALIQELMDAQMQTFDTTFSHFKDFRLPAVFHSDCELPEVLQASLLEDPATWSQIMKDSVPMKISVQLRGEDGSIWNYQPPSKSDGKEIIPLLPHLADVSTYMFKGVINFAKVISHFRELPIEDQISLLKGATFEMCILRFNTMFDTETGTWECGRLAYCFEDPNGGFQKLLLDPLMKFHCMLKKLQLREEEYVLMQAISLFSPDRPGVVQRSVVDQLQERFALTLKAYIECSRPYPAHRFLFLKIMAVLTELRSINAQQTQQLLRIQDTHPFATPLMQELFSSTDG

[3] = qHTS assay for small molecule activators of the human pregnane X receptor (PXR) signaling pathway (AID 720659; call rule not given here; further: 0% is about no effect); conditions: DPX-2 HepG2 CYP3A4-luciferase, 24 h; series mostly up to 92.3 µM
[4] = at 45.9 µM (top of the series), tumour line B
[5] = at 45.9 µM (top of the series), tumour line D
[6] = at 46 µM (top of the series), tumour line A
[7] = at 46.1 µM (top of the series), tumour line C
[8] = at 20 µM (top of the series), tumour line C
[9] = at 21.2 µM (top of the series), tumour line B
[10] = at 21.2 µM (top of the series), tumour line D

SMILES: CC(/C=C/C=C(\C)C(=O)O[C@@H]1O[C@H](CO[C@@H]2O[C@H](CO)[C@@H](O)[C@H](O)[C@H]2O)[C@@H](O)[C@H](O)[C@H]1O)=C\C=C\C=C(C)\C=C\C=C(/C)C(=O)O[C@@H]1O[C@H](CO[C@@H]2O[C@H](CO)[C@@H](O)[C@H](O)[C@H]2O)[C@@H](O)[C@H](O)[C@H]1O
- activity, negative = cell killing [1, 4]: -13.5%
- activity, negative = cell killing [1, 5]: 5.42%
- activity, negative = cell killing [1, 6]: -21.7%
- activity, negative = cell killing [1, 7]: 10.7%
- Potency (astro): inactive

SMILES: O=P(O)(O)O
- activity, negative = cell killing [1, 4]: 9.14%
- activity, negative = cell killing [1, 5]: -2.27%
- activity, negative = cell killing [1, 6]: -6.51%
- activity, negative = cell killing [1, 7]: 0.794%
- Potency (astro): inactive
- max response [2]: -0.433%
- outcome [3]: inactive

SMILES: C=CC[C@@H]1/C=C(\C)C[C@H](C)C[C@H](OC)[C@H]2O[C@@](O)(C(=O)C(=O)N3CCCC[C@H]3C(=O)O[C@H](/C(C)=C/[C@@H]3CC[C@@H](O)[C@H](OC)C3)[C@H](C)[C@@H](O)CC1=O)[C@H](C)C[C@@H]2OC
- activity, negative = cell killing [1, 4]: -12.2%
- activity, negative = cell killing [1, 5]: -18.8%
- activity, negative = cell killing [1, 7]: -16.1%
- Potency ([1]; tumour line A): 7.94 µM (active)
- Potency (astro): inactive

SMILES: CC1=CCC2CC1C2(C)C (stereo not drawn)
- activity, negative = cell killing [1, 4]: -2.1%
- activity, negative = cell killing [1, 5]: 2.05%
- activity, negative = cell killing [1, 6]: -19.4%
- activity, negative = cell killing [1, 7]: 11.1%
- Potency (astro): inactive
- max response [2]: 1.07%
- outcome [3]: inactive

SMILES: C=C(C)C1CC=C(C)CC1 (stereo not drawn)
- activity, negative = cell killing [1, 4]: -13.3%
- activity, negative = cell killing [1, 5]: -4.33%
- activity, negative = cell killing [1, 6]: -25%
- activity, negative = cell killing [1, 7]: -2.45%
- Potency (astro): inactive
- max response [2]: 7.4% and -2.46%

SMILES: O=C(NCCNCC(O)COc1ccc(O)cc1)N1CCOCC1 (stereo not drawn)
- activity, negative = cell killing [1, 4]: -5.84%
- activity, negative = cell killing [1, 5]: -3.52%
- activity, negative = cell killing [1, 6]: -55.7%
- activity, negative = cell killing [1, 7]: -0.52%
- Potency (astro): inactive

SMILES: CC(=O)Nc1c(I)c(C(=O)O)c(I)c(N(C)C(C)=O)c1I
- activity, negative = cell killing [1, 4]: 6.39%
- activity, negative = cell killing [1, 5]: 5.92%
- activity, negative = cell killing [1, 6]: -22.3%
- activity, negative = cell killing [1, 7]: 7.24%
- Potency (astro): inactive

SMILES: OCl
- activity, negative = cell killing [1, 4]: -3.7%
- activity, negative = cell killing [1, 5]: -8.71%
- activity, negative = cell killing [1, 6]: -24.4%
- activity, negative = cell killing [1, 7]: -3.94%
- Potency (astro): inactive
- max response [2]: -4.49%
- outcome [3]: inactive

SMILES: C[Si](C)(C)O[Si](C)(C)C
- activity, negative = cell killing [1, 4]: -9.61%
- activity, negative = cell killing [1, 5]: -4.16%
- activity, negative = cell killing [1, 6]: -2.42%
- activity, negative = cell killing [1, 7]: -22.1%
- Potency (astro): inactive
- max response [2]: -0.472%
- outcome [3]: inactive

SMILES: C[C@H](CCC(=O)O)[C@H]1CC[C@H]2[C@@H]3CC[C@@H]4C[C@H](O)CC[C@]4(C)[C@H]3C[C@H](O)[C@]12C
- activity, negative = cell killing [1, 4]: -4.54%
- activity, negative = cell killing [1, 5]: 7.18%
- activity, negative = cell killing [1, 6]: -19.5%
- activity, negative = cell killing [1, 7]: -8.85%
- Potency (astro): inactive
- max response [2]: -12.5%

SMILES: NC[C@@H]1CC[C@@H](N)[C@@H](O[C@H]2[C@H](O)[C@@H](O[C@H]3O[C@H](CO)[C@@H](O)[C@H](N)[C@H]3O)[C@H](N)C[C@@H]2N)O1
- activity, negative = cell killing [1, 4]: 0.351%
- activity, negative = cell killing [1, 5]: 3.76%
- activity, negative = cell killing [1, 6]: -27.2%
- activity, negative = cell killing [1, 7]: -13%
- Potency (astro): inactive

SMILES: OC[C@@H](O)C(O)[C@H](O)CO
- activity, negative = cell killing [1, 4]: -10.5%
- activity, negative = cell killing [1, 5]: -11.3%
- activity, negative = cell killing [1, 6]: -25%
- activity, negative = cell killing [1, 7]: 11.8%
- Potency (astro): inactive

SMILES: COC1[C@@H](O[C@@H]2O[C@H](C)[C@@H](O[C@H]3C[C@@](C)(O)[C@H](OC(=O)CC(C)C)[C@H](C)O3)[C@H](N(C)C)[C@H]2O)[C@@H](CC=O)C[C@@H](C)[C@@H](O)/C=C/C=C/C[C@@H](C)OC(=O)C[C@H]1OC(C)=O (stereo partly drawn)
- activity, negative = cell killing [1, 8]: -1.06%
- activity, negative = cell killing [1, 9]: -12.1%
- activity, negative = cell killing [1, 10]: -12.4%

SMILES: C=CC[N@@+]12CC[C@@]34c5ccccc5N5/C=C6/[C@H]7C[C@H]8[C@@]9(CC[N@@+]8(CC=C)C/C7=C/CO)c7ccccc7N(/C=C(/[C@@H](C[C@@H]31)/C(=C\CO)C2)[C@H]54)[C@@H]69
- activity, negative = cell killing [1, 8]: -3.52%
- activity, negative = cell killing [1, 9]: -8.94%
- activity, negative = cell killing [1, 10]: 3.96%

SMILES: CC[C@H]1OC(=O)[C@H](C)[C@@H](O[C@H]2C[C@@](C)(OC)[C@@H](O)[C@H](C)O2)[C@H](C)[C@@H](O[C@@H]2O[C@H](C)C[C@H](N(C)C)[C@H]2O)[C@](C)(O)C[C@@H](C)CN(C)[C@H](C)[C@@H](O)[C@]1(C)O
- Potency ([1]; tumour line A): 5.01 µM (active)

SMILES: NC(N)=NCC1COc2ccccc2O1 (stereo not drawn)
- Potency ([1]; tumour line A): 35.5 µM (active)

SMILES: CO/N=C(\C(=O)N[C@@H]1C(=O)N2C(C(=O)[O-])=C(C[n+]3cccc4c3CCC4)CS[C@H]12)c1csc(N)n1
- Potency ([1]; tumour line C): 23.1 µM (active)

SMILES: CCOC(=O)[C@H](CS)NCCN[C@@H](CS)C(=O)OCC
- activity, negative = cell killing [1, 4]: -15.2%
- activity, negative = cell killing [1, 5]: -8.47%
- activity, negative = cell killing [1, 7]: -15.5%
- Potency (astro): inactive

SMILES: CCCCCCCCCCCCCCCCCC(=O)OCC(C)O (stereo not drawn)
- activity, negative = cell killing [1, 4]: -18.7%
- activity, negative = cell killing [1, 5]: -0.865%
- activity, negative = cell killing [1, 6]: -14.9%
- Potency (astro): inactive

SMILES: CC1=C[C@H](O)CC(C)(C)[C@H]1/C=C/C(C)=C/C=C/C(C)=C/C=C/C=C(C)/C=C/C=C(C)/C=C/C1=C(C)C[C@@H](O)CC1(C)C
- activity, negative = cell killing [1, 4]: -18.9%
- activity, negative = cell killing [1, 5]: -21.1%
- activity, negative = cell killing [1, 7]: -27.4%
- Potency (astro): inactive

SMILES: Cc1ccc(S(=O)(=O)NC(=O)N[C@@H](C)Cc2ccccc2)cc1
- activity, negative = cell killing [1, 4]: -12%
- activity, negative = cell killing [1, 5]: -19.4%
- activity, negative = cell killing [1, 7]: -17.1%
- Potency (astro): inactive

SMILES: CC[C@H]1NC(=O)[C@@H](NC(=O)c2ncccc2O)[C@@H](C)OC(=O)[C@H](c2ccccc2)NC(=O)[C@@H]2CC(=O)CCN2C(=O)[C@H](Cc2ccccc2)N(C)C(=O)[C@@H]2CCCN2C1=O
- activity, negative = cell killing [1, 4]: -1.4%
- activity, negative = cell killing [1, 5]: 17.7%
- activity, negative = cell killing [1, 7]: -11%
- Potency (astro): inactive

SMILES: CC[C@H]1OC(=O)[C@H](C)[C@@H](O[C@H]2C[C@@](C)(OC)[C@@H](O)[C@H](C)O2)C(C)[C@@H](O[C@@H]2O[C@H](C)C[C@H](N(C)C)[C@@H]2O)[C@](C)(OC)C[C@@H](C)C(=O)[C@H](C)[C@@H](O)[C@]1(C)O (stereo partly drawn)
- activity, negative = cell killing [1, 4]: -10.3%
- activity, negative = cell killing [1, 5]: -27.7%
- activity, negative = cell killing [1, 7]: 2.27%
- Potency (astro): inactive
